Compound activity deposited in PubChem BioAssay by The Scripps Research Institute Molecular Screening Center.
An excerpt weighted towards active compounds, which were near 2.4% of everything screened.
PLC-gamma1 inh = PLC-gamma1 enzyme inhibitors, primary screen, biochemical, fluorescence, purified enzyme. 1-phosphatidylinositol 4,5-bisphosphate phosphodiesterase gamma-1 (Homo sapiens), P19174. fluorogenic substrate. inhibition, % at 12.2 µM. 370,000 tested, 0.84% active
UHRF1 MBD2 ctr = UHRF1 methylated DNA binding inhibitors, primary screen, counter-screen for MBD2 inhibitor project, biochemical, TR-FRET, human UHRF1, single concentration; UHRF1 binding to methylated oligo; 370,000 tested, 0.75% active; inhibition, % at 4.4 µM; E3 ubiquitin-protein ligase UHRF1 (Homo sapiens), Q96T88; in the data active = inhibition above about 21%;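 note: UHRF1 SRA domain binding a hemimethylated CpG hairpin DNA probe; 0% = median of test compound wells and 100% = reference inhibitor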
PLC-beta3 inh = human PLC-beta3 inhibitors, primary screen, biochemical, fluorescence; 1-phosphatidylinositol 4,5-bisphosphate phosphodiesterase beta-3 (Homo sapiens), Q01970; Purified PLC-beta3, fluorogenic substrate; inhibition, % at 12.2 µM; 370,000 tested, 0.18% active; AID 720704, 2013; in the data active = inhibition above about 11%;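 note: 0% = median of compound wells on plate and 100% = full blocker control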
MBD2 DNA inh = inhibitors of MBD2 binding to methylated DNA, primary screen, biochemical, TR-FRET, DNA-binding domain, human | Methyl-CpG-binding domain protein 2 (Homo sapiens), Q9UBB5 | MBD2 binding to methylated oligonucleotide | inhibition, % at 4.4 µM | 370,000 tested, 0.31% active | AID 686964, 2013; in the data active = inhibition above about 13%
Target sequence (Q9UBB5 whole entry, looked up, the tested form may be a part): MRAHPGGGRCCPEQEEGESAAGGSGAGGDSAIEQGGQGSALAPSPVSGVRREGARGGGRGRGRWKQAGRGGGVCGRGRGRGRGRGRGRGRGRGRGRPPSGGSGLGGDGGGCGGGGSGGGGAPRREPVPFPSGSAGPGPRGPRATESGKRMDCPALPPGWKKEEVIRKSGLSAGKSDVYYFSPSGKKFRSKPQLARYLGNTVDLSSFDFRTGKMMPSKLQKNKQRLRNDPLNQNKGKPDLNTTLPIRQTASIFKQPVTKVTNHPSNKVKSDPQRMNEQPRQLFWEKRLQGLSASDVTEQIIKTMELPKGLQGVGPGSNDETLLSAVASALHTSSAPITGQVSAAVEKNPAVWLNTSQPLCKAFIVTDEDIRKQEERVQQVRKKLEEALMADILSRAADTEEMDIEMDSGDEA
LEDGF integ inh = blockers of LEDGF/p75-dependent integrase strand transfer – biochemical, TR-FRET, high throughput, primary screen; HIV-1 integrase (with human LEDGF/p75); TR-FRET IN-LEDGF/p75 DNA integration, Eu/Cy5; inhibition, % at 3.7 µM; 370,000 tested, 0.64% active;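 active = inhibition above the screen-wide mean plus 3 SD, cut at about 13% in these data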;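 note: signal is the Cy5 over europium emission ratio at 671 and 618 nm; 0% = plate median of compound wells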
UHRF1 ctr MBD2 = UHRF1 methylated DNA binding inhibitors, counter-screen for MBD2 inhibitor project, biochemical, TR-FRET, human UHRF1; inhibition, % at 4.4 µM; 1,000 tested, 25% active; AID 720530, 2013; UHRF1 binding to methylated oligonucleotide; shares compounds with MBD2 DNA inh; in the data active = inhibition above about 21%;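 note: UHRF1 SRA domain binding a labeled hemimethylated CpG hairpin DNA; 0% = vehicle only and 100% = reference inhibitor with vehicle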
MBD2 DBD conf = inhibitors of MBD2 binding to methylated DNA, confirmation, biochemical, TR-FRET, DNA-binding domain, human. inhibition, % at 4.4 µM. shares compounds with MBD2 DNA inh. 1,000 tested, 26% active. TR-FRET MBD2-DBD binding to methylated oligonucleotide; in the data active = inhibition above about 14%
PLCgamma1 ctr = PLC-gamma1 enzyme inhibitors, counter-screen for PLC-beta3 inhibitor project, biochemical, fluorescence. inhibition, % at 12.3 µM. purified PLC-gamma1, fluorogenic substrate. shares compounds with PLC-gamma1 inh. 3,300 tested, 3.1% active
PLCbeta3 conf = PLC-beta3 inhibitor confirmation, biochemical, fluorescence, purified enzyme | shares compounds with PLC-gamma1 inh | fluorogenic substrate fluorescence | inhibition, % at 12.3 µM | 3,300 tested, 1% active | AID 743261, 2014; in the data active = inhibition above about 11%
IN multimer act = HIV-1 IN multimer formation enhancers, counter-screen for LEDGF/p75 integration inhibitor project, biochemical, TR-FRET; shares compounds with LEDGF integ inh; TR-FRET HIV-1 integrase multimerization; activation, % at 7.7 µM; 2,000 tested, 17% active; in the data active = activation above about 8.9%
TRFRET interf = TR-FRET optical interference artefacts, confirmation, artefact control for LEDGF/p75-dependent integration inhibitor project, biochemical, HIV-1 IN multimerization | 2,000 tested, under 10 active | shares compounds with LEDGF integ inh | TR-FRET optical interference counterscreen | inhibition, % at 7.7 µM;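 active = inhibition above the mean over all tested compounds plus 3 SD, which no compound reached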;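 note: 0% = integrase with antibodies and DMSO and 100% = antibodies without integrase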
LEDGF integ conf = inhibitors of HIV-1 IN-LEDGF/p75 DNA integration, confirmation, biochemical, TR-FRET; shares compounds with LEDGF integ inh; AID 1053136, 2014; 2,000 tested, 36% active; inhibition, % at 3.7 µM; TR-FRET LEDGF/p75-dependent HIV-1 integration; in the data active = inhibition above about 14%
Numbers without * were called inactive; i = inactive; · = not tested or not shown; ! = repeats disagree. Cut-off read from the data, not from the text of the source, unless noted: active = inhibition above about 9.5%; inactive = the rest.

SMILES	PLC-gamma1 inh	UHRF1 MBD2 ctr	PLC-beta3 inh	MBD2 DNA inh	LEDGF integ inh	UHRF1 ctr MBD2	MBD2 DBD conf	IN multimer act	TRFRET interf	LEDGF integ conf	others
O=c1cc2c(=O)oc3cc(O)c(O)oc3c2c(O)c1O	33*	97*	-39	95*	89*	92*	109*	80*	-286	91*	PLCgamma1 ctr=-279;PLCbeta3 conf=-322
CN1c2ccccc2C(C)(C)C12C=Cc1cc(O)ccc1O2 (stereo not drawn)	-30	-6	-30	-8	9	·	·	·	·	·
O=C1S/C(=C\C=C\c2ccco2)C(=O)N1c1ccccc1	-25	25*	-49	13*	40*	7	2	1	-4	23*
COC(=O)[C@H]1CN(C(=O)c2ccccc2)C(=O)N1	-1	-2	1	3	0	·	·	·	·	·
O=C(NC1=N[C@@]2(C=C3CCCCC3n3c(=O)n(-c4ccccc4)c(=O)n32)[C@H](Cc2ccccc2)N1Cc1ccccc1)c1ccccc1 (stereo partly drawn)	-35	1	-42	-6	2	·	·	·	·	·
COc1cc(/C=C/C=C2/CC/C(=C/C=C/c3ccc(O)c(OC)c3)C2=O)ccc1O	-33	58*	-63	31*	92*	16	7	26*	-131	54*
O=c1c2ccccc2n(Cc2ccco2)n1[C@@H](Cc1ccccc1)Cn1cc(-c2ccc(-c3ccccc3)cc2)nn1	-30	1	-50	1	-1	·	·	·	·	·
O=C1c2c(O)ccc(O)c2C(=O)c2c(NCCNCCO)ccc(NCCNCCO)c21	6	96*	-5	110*	49*	94*	106*	24*	-85	38*!
COC(=O)[C@]12C[C@H](CC(=O)NCCCCc3ccccc3)C(=O)N(Cc3ccc(Cl)cc3Cl)C1=C[C@H](C(C)(C)C)O[C@@H]2C	-3	1	-1	-3	-1	·	·	·	·	·
O=C(O)CC(C(=O)O)N1C(=O)/C(=C/C=C/c2ccco2)SC1=S (stereo not drawn)	59*	100*	-11	109*	89*	92*	59*	37*	-185	94*	PLCgamma1 ctr=52*;PLCbeta3 conf=-15
COc1ccc(C(c2c(C)[nH]n(-c3ccccc3)c2=O)c2c(C)[nH]n(-c3ccccc3)c2=O)cc1OC	25*	21	8	16*	26*	1	0	4	-16	8	PLCgamma1 ctr=1;PLCbeta3 conf=0
COc1ccc(NC(=O)c2cccc(NC(=O)c3ccccc3)c2)cc1	-3	-1	-5	-1	2	·	·	·	·	·
Cc1ccn2c(CNCCCn3cccn3)c(C(=O)N3CCCCCC3)nc2c1	1	2	0	0	1	·	·	·	·	·
O=C(O)C(Cc1ccccc1)N1C(=O)/C(=C/C=C/c2ccco2)SC1=S (stereo not drawn)	-1	98*	-38	94*	86*	98*	71*	27*	-95	82*
O=C(NN=C/C=C/c1ccco1)c1cc(-c2ccc(Cl)cc2)n[nH]1	-8	0	-15	0	1	·	·	·	·	·
COCCNC(=O)C1(C)CCCN(C(=O)c2ccc(C(=O)OC)cc2)C1 (stereo not drawn)	1	20	-8	16*	15*	-2	3	-1	4	2
O=C(CSc1nnc(-c2ccco2)c(-c2ccco2)n1)c1ccccc1	-38	58*	-50	17*	57*	19	3	4	-20	26*
O=C(O)CCCN1C(=O)/C(=C/C=C/c2ccco2)SC1=S	23*	98*	-15	70*	87*	91*	49*	13*	-64	83*	PLCgamma1 ctr=18*;PLCbeta3 conf=-15
O=C(CSc1nnc(-c2ccccc2)n1-c1ccc(Cl)cc1)c1ccc(Cl)cc1	1	-2	2	0	-2	·	·	·	·	·
O=C(NN1C(=O)/C(=C/C=C/c2ccco2)SC1=S)c1ccccc1O	1	95*	-43	56*	81*	66*	30*	73*	-259	80*
Cc1cccc(-c2cccc3c4c([nH]c23)[C@@H]2C[C@H](N(C)C(=O)Nc3ccccc3)[C@H]([C@H](C)O)CN2CC4)c1	-44	1	-48	1	5	·	·	·	·	·
N#C/C(=C\c1ccc(O)c(O)c1)C(=O)Nc1cccc2ncccc12	-170	28*	-269	21*	49*	13	11	72*	-256	85*
COC(=O)C[C@H]1CC[C@@H]2[C@H](COc3ccc(NC(=O)C(C)C)cc3C(=O)N2C)O1	8	8	4	2	-2	·	·	·	·	·
COc1cc(/C=C(\C#N)C(=O)c2ccc(O)c(O)c2)cc(I)c1O	10*	58*	-1	22*	90*	3	-6	22*	-108	82*	PLCgamma1 ctr=-44;PLCbeta3 conf=-44
COC(=O)COc1ccc(C2Nc3c(Cl)ccc(C(=O)O)c3C3C=CCC32)cc1 (stereo not drawn)	-138	46*	-164	18*	66*	12	4	-1	5	21*
CCN1C(=O)[C@@H]2[C@@H]3CN(S(=O)(=O)c4ccc(C)cc4)[C@@H](c4ccccc4)[C@@H]3C(=O)C[C@@H]2C1=O	-3	-4	-1	-2	0	·	·	·	·	·
CCOc1ccc(CCNC(=O)c2ccc3[nH]ccc3c2)cc1OCC	1	0	1	0	2	·	·	·	·	·
